# Bioassay records: PubChem BioAssay, several laboratories
# An excerpt weighted towards active compounds, which were near 27% of everything screened.
# CYP2C9 act = increases human cytochrome P450 2C9 activity; P11712; recombinant CYP2C9, luciferin-H conversion, luminescence; stronger effect = higher value; factor 1 = untreated enzyme, 0 = blocked; activation factor at 5 µM; 1.4% of 96,000 active;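 active = activation factor of 2 or more for CYP2C9 at a 5 µM dose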;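 also: 0 = sulfaphenazole-blocked wells and 1 = vehicle-only wells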
# EphB4 ephrin blk = EphB4-ephrin-B2 interaction antagonism. inhibition, % at 7 µM. EphB4 LBD / TNYL-RAW-Alexa532 peptide, fluorescence polarization. 0.15% of 97,000 active. P54760;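 active = inhibition above the screen-wide mean inhibition plus 3 SD, cut at about 15% in these data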;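 also: 0% = DMSO wells and 100% = excess unlabeled TNYL-RAW peptide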
# Target sequence (P54760 whole entry, looked up, the tested form may be a part): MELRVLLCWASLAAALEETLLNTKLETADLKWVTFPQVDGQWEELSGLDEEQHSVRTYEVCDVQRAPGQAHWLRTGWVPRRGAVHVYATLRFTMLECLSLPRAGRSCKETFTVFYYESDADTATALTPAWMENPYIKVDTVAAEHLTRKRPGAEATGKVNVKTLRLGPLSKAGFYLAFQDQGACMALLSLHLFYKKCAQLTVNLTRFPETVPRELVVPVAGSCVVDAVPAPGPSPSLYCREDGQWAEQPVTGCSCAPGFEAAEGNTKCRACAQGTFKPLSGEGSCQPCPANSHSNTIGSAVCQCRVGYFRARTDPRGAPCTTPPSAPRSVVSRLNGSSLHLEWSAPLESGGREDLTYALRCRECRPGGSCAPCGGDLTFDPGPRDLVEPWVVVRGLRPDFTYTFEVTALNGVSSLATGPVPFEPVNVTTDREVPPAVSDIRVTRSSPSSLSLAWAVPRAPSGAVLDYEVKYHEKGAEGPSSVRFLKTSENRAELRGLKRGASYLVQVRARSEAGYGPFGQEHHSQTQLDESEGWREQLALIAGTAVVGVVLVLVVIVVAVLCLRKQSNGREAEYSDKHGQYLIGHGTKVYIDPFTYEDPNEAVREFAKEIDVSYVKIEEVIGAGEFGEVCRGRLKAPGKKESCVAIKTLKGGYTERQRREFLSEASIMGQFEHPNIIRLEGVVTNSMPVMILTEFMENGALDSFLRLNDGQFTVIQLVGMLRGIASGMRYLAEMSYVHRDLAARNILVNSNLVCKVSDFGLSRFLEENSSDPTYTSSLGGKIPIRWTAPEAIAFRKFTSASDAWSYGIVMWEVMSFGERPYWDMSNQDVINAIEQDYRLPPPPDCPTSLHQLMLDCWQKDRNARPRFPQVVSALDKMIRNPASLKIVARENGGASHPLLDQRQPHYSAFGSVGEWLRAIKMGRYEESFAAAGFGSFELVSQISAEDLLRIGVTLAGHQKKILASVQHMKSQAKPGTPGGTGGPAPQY
# CYP2C9 inhib = inhibitors of human CYP2C9 | CYP2C9 Supersomes, luciferin-H conversion, luminescence | inhibition, % at 5 µM | 20% of 96,000 active;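 active = blocking of liver enzyme CYP2C9 beyond about 50% at 5 µM, limit read from the data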
# CYP2C19 inhib = human CYP2C19 inhibition | inhibition, % at 5 µM | 21% of 96,000 active | CYP2C19 Supersomes, luciferin-H EGE luminescence, 30 min | AID 778 | P33261;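 active = CYP2C19 inhibition above a set limit at 5 µM in the primary screen, cut at about 50% in these data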;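 also: plate controls were negative control wells for no effect and 2.5 mM tranylcypromine positive control for full effect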
# CYP2C19 activ = activators of human cytochrome P450 2C19; P33261; recombinant CYP2C19, luciferin-H EGE luminescence; stronger effect = higher value; 0 = fully inhibited enzyme, 1 = untreated enzyme; activation factor at 5 µM; 96,000 tested, under 10 active; AID 1025;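 active = activation factor of at least 2 at 5 µM in the primary screen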;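 also: 0 = wells with 2.5 mM tranylcypromine and 1 = vehicle-only wells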
# Starred values were filed as active, the others as inactive; nt = not tested or not shown.
SMILES,CYP2C9 act,EphB4 ephrin blk,CYP2C9 inhib,CYP2C19 inhib,CYP2C19 activ
COc1cccc(C2/C(=C(\O)c3ccc4c(c3)OCCO4)C(=O)C(=O)N2CCCN(C)C)c1OC (stereo not given),nt,-2,nt,nt,nt
Cc1ccc(N(CC(=O)N/N=C/c2ccco2)S(=O)(=O)c2ccccc2)cc1,0.8,-8,22,50,0.5
O=C(CSc1n[nH]c(-c2ccccc2O)n1)N1CCCc2ccccc21,0.1,3,86*,82*,0.2
Cn1c(=O)c2c(nc(NCC3CCCO3)n2Cc2ccccc2)n(C)c1=O (stereo not given),nt,-4,nt,nt,nt
CCNC(=S)NNC(=O)c1cc(-c2ccc(OCC)cc2)nc2ccccc12,0.2,-8,79*,43,0.6
CCS(=O)(=O)CCSc1nc2ccccc2s1,1.5,-4,-49,72*,0.3
CC(=O)N(CN1C(=O)c2ccccc2C1=O)c1cccc(C)c1,0.7,1,26,97*,0
CCOC(=O)c1sc(=S)sc1SCc1cccc(C(F)(F)F)c1,0,-1,97*,53*,0.5
COc1cc(C(=O)N2CCN(S(=O)(=O)c3ccc(C)cc3)CC2)ccc1OCc1c(C)noc1C,0.4,2,56*,70*,0.3
Cc1ccc2c(c1)NC(=O)CC(c1ccccc1)=N2,nt,-6,nt,nt,nt
Cc1cc(C)c(C#N)c(SCC(=O)Nc2nnc(-c3ccccc3)s2)n1,0.8,5,18,10,0.9
Cc1cc(C)n2nc(C(=O)OCC(=O)c3cc(C)n(C)c3C)nc2n1,1.7,6,-72,2,1
O=C(NCCCn1ccnc1)c1csc2ccccc12,0.1,3,87*,87*,0.1
O=C(CSc1nnc(COc2cccc3cccnc23)o1)N1CCc2ccccc21,0.9,7,6,5,0.9
CCN(c1ccccc1)S(=O)(=O)c1ccc(N)c(OC)c1,2.8*,-1,-184,62*,0.4
Cn1cc(S(=O)(=O)N2CCN(Cc3ccccc3)CC2)c(=O)n(C)c1=O,1.1,-3,-8,2,1
Cc1nc(SCC(=O)CC(=O)OC(C)C)c(C#N)c(C)c1C,0.8,0,23,64*,0.4
COCCSc1nnc(-c2cccc(C#N)c2)n1C,1.1,8,-10,9,0.9
CCOc1ccc2nc(C)cc(Nc3ccc4c(c3)OCCO4)c2c1,0.9,-2,12,34,0.7
CCC1S/C(=N/N=C/c2cccs2)NC1=O (stereo not given),0.7,-5,26,2,1
CCc1nc(SCC(=O)Nc2cccc(C(F)(F)F)c2)c2c(=O)n(C)c(=O)n(C)c2n1,0.5,-2,52*,66*,0.3
Cc1ccc(C(=O)NNC(=O)C2CCN(c3nc(C)cc(C)n3)CC2)cc1,1,5,-3,-2,1
Cc1cc(C)nc(Sc2ncnc3sc4c(c23)CCC4)n1,nt,-1,nt,nt,nt
CCOC(=O)c1cnc(Nc2nc3ccccc3o2)nc1C,0.4,4,58*,88*,0.1
O=C(NCc1ccccc1)NC1CCCCC1,1,2,-5,22,0.8
SMILES,CYP2C9 act,EphB4 ephrin blk,CYP2C9 inhib,CYP2C19 inhib,CYP2C19 activ
Cc1ccc(C(=O)CNc2nc3c(c(=O)[nH]c(=O)n3C)n2Cc2ccccc2)cc1,0.2,1,79*,88*,0.1
CN1C(=O)CC(N2CCN(C(=O)CN3CCCC3)CC2)C1=O (stereo not given),1,nt,-3,-4,1
CCCC(=O)Nc1cc(-c2nnc(OC)c3ccccc23)ccc1N1CCCCC1,0.8,1,25,-8,1.1
COc1ccccc1NC(=O)C1(C)Cc2ccccc2C(=O)O1 (stereo not given),2.3*,nt,-134,40,0.6
CC(C)NC(=O)c1nc2ccccc2s1,0.9,-7,9,25,0.7
O=C1CCCN1c1ccc(S(=O)(=O)N2CCC(c3ccccc3)CC2)cc1,0.6,-4,37,34,0.7
C=CCOC(=O)C1=C(C)Nc2nnnn2C1c1ccc(OC)cc1OC (stereo not given),0.9,2,12,20,0.8
COc1cc(S(=O)(=O)N(Cc2ccccc2)Cc2ccccn2)ccc1-n1cnnn1,nt,0,nt,nt,nt
CN(c1ccc(C(=O)Nc2nccs2)cc1)S(=O)(=O)c1ccccc1,0.5,7,51*,73*,0.3
